The values that follow come from PubChem BioAssay (Tox21).

Molecules are shown by their SMILES. The source made the active and inactive calls. Unless noted, the call rests on the fitted dose curve; in most records, active means well fitted curve in the direction sought with a large enough effect in the repeat runs; inconclusive means weak or mixed curves; inactive means no such curve, though single readings can be large; an effect the other way counts as inactive or inconclusive.

The nature of assay [1]: qHTS assay to identify small molecule antagonists of the thyroid receptor (TR) signaling pathway - cell viability counter screen (AID 743064). Further: nearly all actives have a fitted effect of over 50% in size. Further: potency means the concentration at half of the fitted maximal effect. A digest of the protocol:
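Viability of T3-stimulated (1 nM final) GH3.TRE-Luc cells is measured by CellTiter-Fluor fluorescence after 23.5 h compound exposure at 37 °C plus 30 min reagent incubation.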
A general note: In qHTS, concentration-response curves come from the screen itself.

The nature of assay [2]: qHTS assay to identify small molecule antagonists of the thyroid receptor (TR) signaling pathway (AID 743065). Further: nearly all actives have a fitted effect of over 55% in size. Further: potency means the concentration at half of the fitted maximal effect. In a few lines: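 GH3.TRE-Luc rat pituitary cells carrying two TR response elements driving luciferase were plated for 4 h, given compound plus 1 nM T3 (final), and incubated 23.5 h at 37 C. ONE-Glo luminescence measured reporter inhibition; CellTiter-Fluor fluorescence tracked cytotoxicity.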

The subject of assay [3] is thyroid hormone receptor (rat, GH3 cells). Kind of assay: qHTS assay to identify small molecule agonists of the thyroid receptor (TR) signaling pathway (AID 743066; calls by dose curve).
The target of assay [4] is Estrogen receptor (Homo sapiens) (UniProt P03372). Kind of assay: qHTS assay to identify small molecule agonists of the estrogen receptor alpha (ER-alpha) signaling pathway (AID 743075; calls by dose curve).
Assay [5] can be described thus: qHTS assay to identify small molecule antagonists of the estrogen receptor alpha (ER-alpha) signaling pathway using the BG1 cell line - cell viability counter screen (AID 743081).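 Further: compound given together with 17beta-estradiol as the ER stimulus; nearly all actives have a fitted effect of over 45% in size.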 Further: potency means the concentration at half of the fitted maximal effect.
Assay [6] can be described thus: qHTS assay to identify aromatase inhibitors - cell viability counter screen (AID 743084).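 Further: cells stimulated with testosterone during compound exposure; nearly all actives have a fitted effect of over 55% in size.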 Further: potency means the concentration at half of the fitted maximal effect.
Assay [7] in a line: qHTS assay to identify small molecule antagonists of the peroxisome proliferator-activated receptor gamma (PPARg) signaling pathway - cell viability counter screen (AID 743194). Further: nearly all actives have a fitted effect of over 55% in size. Further: potency means the concentration at half of the fitted maximal effect. In a few lines:
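PPARg-UAS-bla HEK293H cells were plated, rested 5 h at 37 C, then treated with compounds plus rosiglitazone (50 nM final) for 17 h at 37 C; viability was then read by CellTiter-Glo luminescence after 30 min at room temperature.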

Assay [8] is described as follows: qHTS assay for small molecule agonists of the antioxidant response element (ARE) signaling pathway (AID 743202; active means well fitted activation curve with a large enough effect in the signal ratio in the repeat runs, not every such curve was filed as active; inconclusive means weak or mixed curves, or effect the other way; inactive means no such curve, though single readings can be large or run the other way; the % refers to the signal ratio; further: potency means the concentration at half of the fitted maximal effect). A digest of the protocol:
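Steps: seed ARE-bla HepG2 cells (2,000/well); incubate 5 h at 37 C; add compounds by pin tool; incubate 16 h at 37 C; add FRET substrate; read fluorescence after 2 h at RT.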

Assay [9] is described as follows: qHTS assay for small molecule agonists of the antioxidant response element (ARE) signaling pathway - cell viability counter screen (AID 743203; calls by dose curve; further: nearly all actives have a fitted effect of over 55% in size; further: potency means the concentration at half of the fitted maximal effect). In a few lines:
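Luminescence read-out (CellTiter-Glo, 30 min at room temperature) measured cell viability in the same wells as the ARE beta-lactamase reporter. HepG2 ARE-bla cells were treated with compounds for 16 hrs at 37C/5% CO2.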

The nature of assay [10]: qHTS assay for small molecule activators of the heat shock response signaling pathway - cell viability counter screen (AID 743209). Further: nearly all actives have a fitted effect of over 50% in size. Further: potency means the concentration at half of the fitted maximal effect. In a few lines:
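HSE-bla HeLa; 1500 cells/well; overnight 37 C, 5% CO2; compound 5 h 37 C; LiveBLAzer B/G substrate 2.5 h RT; CellTiter-Glo 30 min RT; luminescence.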

Assay [11] addresses Estrogen receptor (Homo sapiens) (UniProt P03372). Nature of the assay: qHTS assay to identify small molecule antagonists of the estrogen receptor alpha (ER-alpha) signaling pathway (AID 743069; active means well fitted curve in the direction sought with a large enough effect in the signal ratio in the repeat runs, not every such curve was filed as active; inconclusive means weak or mixed curves, or effect the other way; inactive means no such curve, though single readings can be large or run the other way; the % refers to the signal ratio; further: potency means the concentration at half of the fitted maximal effect). A digest of the protocol: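 Screening used a UAS-driven beta-lactamase reporter integrated into HEK293 cells expressing ER-alpha, stimulated with 17beta-estradiol alongside test compounds over 18 hr at 37C; signal came from LiveBLAzer B/G FRET fluorescence.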

The nature of assay [12]: qHTS assay to identify small molecule antagonists of the estrogen receptor alpha (ER-alpha) signaling pathway - cell viability counter screen (AID 743074; calls by dose curve; further: nearly all actives have a fitted effect of over 45% in size; further: potency means the concentration at half of the fitted maximal effect).
The target in assay [13] is Estrogen receptor (Homo sapiens) (UniProt P03372). Nature of the assay: qHTS assay to identify small molecule agonists of the estrogen receptor alpha (ER-alpha) signaling pathway using the BG1 cell line (AID 743079). Further: nearly all actives have a fitted effect of over 20% in size. Further: potency means the concentration at half of the fitted maximal effect. The conditions noted are these: BG1Luc4E2 cells, ERE-luciferase agonist, 22 h; activation: at 70.3 µM (top of the series).
Assay [14] is described as follows: qHTS assay to identify small molecule antagonists of the estrogen receptor alpha (ER-alpha) signaling pathway using the BG1 cell line (AID 743080; calls by dose curve;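 further: BG1 cells stimulated with 17beta-estradiol alongside compound; nearly all actives have a fitted effect of over 25% in size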; further: potency means the concentration at half of the fitted maximal effect). The conditions noted are these: BG1Luc4E2 ERE-luciferase antagonist mode, luminescence; activity change, negative = inhibition: at 70.3 µM (top of the series). In a few lines: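 Luciferase inhibition measured with ONE-Glo after 30 min at RT in BG1Luc4E2 cells given test compounds and 17beta-estradiol for 21.5 h at 37 C; CellTiter-Fluor viability read in the same wells beforehand.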

The target of the next assay is Aromatase (Homo sapiens) (UniProt P11511). Kind of assay: qHTS assay to identify aromatase inhibitors (AID 743083). Further: nearly all actives have a fitted effect of over 55% in size. Further: potency means the concentration at half of the fitted maximal effect.
The target of assay [15] is Aryl hydrocarbon receptor (Homo sapiens) (UniProt P35869). Nature of the assay: qHTS assay to identify small molecule that activate the aryl hydrocarbon receptor (AhR) signaling pathway (AID 743085). Further: nearly all actives have a fitted effect of over 15% in size. Further: potency means the concentration at half of the fitted maximal effect.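 On activation: HG2L7.5c1 human HepG2 liver cells with stably integrated DRE-driven firefly reporter.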 In a few lines:
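A multiplexed format paired cell viability (CellTiter-Fluor fluorescence) with AhR-dependent luciferase output (ONE-Glo luminescence) in the same wells of HepG2 DRE-luc cells after 24 h compound exposure at 37C.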

The nature of assay [16]: qHTS assay to identify small molecule that activate the aryl hydrocarbon receptor (AhR) signaling pathway - cell viability counter screen (AID 743086). Further: nearly all actives have a fitted effect of over 45% in size. Further: potency means the concentration at half of the fitted maximal effect. In a few lines:
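HepG2-AhR-luc (HG2L7.5c1) cells, 4000/well, were preincubated 5 h at 37C, exposed to compound in qHTS format for 24 hr at 37C, then given CellTiter-Fluor for 30 min; viability was read as fluorescence in the reporter wells.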

Assay [17] addresses Peroxisome proliferator-activated receptor gamma (Homo sapiens) (UniProt P37231). Nature of the assay: qHTS assay to identify small molecule agonists of the peroxisome proliferator-activated receptor gamma (PPARg) signaling pathway (AID 743094; active means well fitted activation curve with a large enough effect in the signal ratio in the repeat runs, not every such curve was filed as active; inconclusive means weak or mixed curves, or effect the other way; inactive means no such curve, though single readings can be large or run the other way; the % refers to the signal ratio). A digest of the protocol: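 HEK293H PPARg-bla cells, 5 h settle at 37C/5% CO2; compound (DMSO) 17 h, 37C; B/G FRET substrate 1 h RT; fluorescence intensity read-out. qHTS format.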

Assay [18] has the same target. Nature of the assay: qHTS assay to identify small molecule antagonists of the peroxisome proliferator-activated receptor gamma (PPARg) signaling pathway (AID 743191; calls by dose curve; further: nearly all actives have a fitted effect of over 30% in size). In a few lines:
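GeneBLAzer PPARg UAS-bla HEK293H cells carrying a UAS-driven beta-lactamase reporter were plated at 3000 cells/well, preincubated 5 h at 37C, then given compound for 17 h at 37C; LiveBLAzer B/G FRET substrate was read after 1 h at room temperature.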

Assay [19] in a line: qHTS assay for small molecule activators of the heat shock response signaling pathway (AID 743210; active means well fitted activation curve with a large enough effect in the signal ratio in the repeat runs, with a control signal flat, not every such curve was filed as active; inconclusive means weak or mixed curves; the % refers to the signal ratio;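 further: HeLa cells with beta-lactamase reporter driven by heat shock elements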). A digest of the protocol:
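Activation of heat shock element-controlled beta-lactamase expression is measured in HeLa cells by LiveBLAzer FRET fluorescence, with compound exposure lasting 5 h at 37 C and substrate loading 2.5 h at room temperature.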

Chain of Aryl hydrocarbon receptor (Homo sapiens) (P35869 whole entry, looked up): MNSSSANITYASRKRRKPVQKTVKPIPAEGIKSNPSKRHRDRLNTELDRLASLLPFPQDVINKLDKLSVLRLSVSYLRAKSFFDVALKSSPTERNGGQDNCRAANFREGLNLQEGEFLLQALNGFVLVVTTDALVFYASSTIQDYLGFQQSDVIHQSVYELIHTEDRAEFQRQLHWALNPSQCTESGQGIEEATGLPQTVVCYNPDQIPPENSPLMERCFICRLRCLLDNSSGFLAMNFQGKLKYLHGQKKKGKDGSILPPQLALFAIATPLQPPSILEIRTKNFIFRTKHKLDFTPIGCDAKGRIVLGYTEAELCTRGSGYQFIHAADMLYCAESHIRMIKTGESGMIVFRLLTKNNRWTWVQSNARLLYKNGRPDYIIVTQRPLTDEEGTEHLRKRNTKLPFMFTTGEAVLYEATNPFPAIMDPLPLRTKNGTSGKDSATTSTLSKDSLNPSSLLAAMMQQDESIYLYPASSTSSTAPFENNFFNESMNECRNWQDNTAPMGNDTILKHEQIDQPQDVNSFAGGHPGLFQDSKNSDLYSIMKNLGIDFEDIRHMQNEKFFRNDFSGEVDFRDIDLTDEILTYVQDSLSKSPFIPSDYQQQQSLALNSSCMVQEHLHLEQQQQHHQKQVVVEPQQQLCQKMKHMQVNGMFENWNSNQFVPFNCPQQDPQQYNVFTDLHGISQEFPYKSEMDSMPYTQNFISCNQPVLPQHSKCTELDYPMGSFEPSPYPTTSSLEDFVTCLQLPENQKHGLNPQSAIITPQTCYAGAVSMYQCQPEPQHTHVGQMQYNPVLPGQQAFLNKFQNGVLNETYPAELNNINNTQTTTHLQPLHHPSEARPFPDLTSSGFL
Chain of Peroxisome proliferator-activated receptor gamma (Homo sapiens) (P37231 whole entry, looked up): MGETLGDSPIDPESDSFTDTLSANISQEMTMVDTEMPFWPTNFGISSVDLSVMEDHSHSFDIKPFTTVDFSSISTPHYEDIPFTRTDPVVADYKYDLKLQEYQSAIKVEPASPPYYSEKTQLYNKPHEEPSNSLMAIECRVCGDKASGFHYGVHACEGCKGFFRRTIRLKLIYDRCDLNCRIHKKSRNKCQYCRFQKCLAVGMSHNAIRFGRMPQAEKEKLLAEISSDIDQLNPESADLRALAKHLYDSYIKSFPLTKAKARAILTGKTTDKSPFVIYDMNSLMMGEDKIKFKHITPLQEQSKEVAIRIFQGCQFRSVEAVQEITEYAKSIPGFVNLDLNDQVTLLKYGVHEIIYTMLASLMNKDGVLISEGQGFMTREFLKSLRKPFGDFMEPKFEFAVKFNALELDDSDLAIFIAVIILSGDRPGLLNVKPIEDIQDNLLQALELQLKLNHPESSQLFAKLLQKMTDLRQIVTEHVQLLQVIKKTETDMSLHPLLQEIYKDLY
Chain of Aromatase (Homo sapiens) (P11511 whole entry, looked up): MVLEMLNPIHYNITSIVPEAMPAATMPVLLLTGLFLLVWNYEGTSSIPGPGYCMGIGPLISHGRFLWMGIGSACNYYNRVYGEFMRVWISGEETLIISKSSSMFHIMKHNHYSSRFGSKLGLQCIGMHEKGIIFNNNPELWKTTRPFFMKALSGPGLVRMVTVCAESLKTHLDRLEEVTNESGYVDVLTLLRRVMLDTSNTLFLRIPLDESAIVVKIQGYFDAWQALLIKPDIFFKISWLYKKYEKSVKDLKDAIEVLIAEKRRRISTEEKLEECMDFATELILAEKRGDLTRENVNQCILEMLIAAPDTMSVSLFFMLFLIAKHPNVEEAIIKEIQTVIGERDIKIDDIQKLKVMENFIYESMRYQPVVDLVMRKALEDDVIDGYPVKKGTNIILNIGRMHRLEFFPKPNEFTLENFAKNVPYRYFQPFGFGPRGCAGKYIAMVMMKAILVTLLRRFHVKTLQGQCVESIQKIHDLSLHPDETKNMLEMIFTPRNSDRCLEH
Chain of Estrogen receptor (Homo sapiens) (P03372 whole entry, looked up): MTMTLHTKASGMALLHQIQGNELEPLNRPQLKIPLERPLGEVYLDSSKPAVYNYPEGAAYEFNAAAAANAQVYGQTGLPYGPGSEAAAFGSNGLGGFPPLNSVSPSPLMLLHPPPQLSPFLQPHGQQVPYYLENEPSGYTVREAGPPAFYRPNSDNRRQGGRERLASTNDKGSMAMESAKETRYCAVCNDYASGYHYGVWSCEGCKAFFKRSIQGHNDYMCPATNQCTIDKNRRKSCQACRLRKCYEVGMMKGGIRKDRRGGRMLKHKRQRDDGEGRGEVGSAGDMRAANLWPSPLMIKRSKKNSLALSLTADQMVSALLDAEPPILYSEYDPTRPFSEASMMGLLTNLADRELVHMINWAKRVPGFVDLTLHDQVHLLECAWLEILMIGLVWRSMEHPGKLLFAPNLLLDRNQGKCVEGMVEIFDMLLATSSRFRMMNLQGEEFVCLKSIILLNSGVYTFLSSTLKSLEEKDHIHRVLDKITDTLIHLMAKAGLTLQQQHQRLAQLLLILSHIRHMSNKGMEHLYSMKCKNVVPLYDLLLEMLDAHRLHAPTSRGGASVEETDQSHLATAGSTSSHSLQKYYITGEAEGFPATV

With `c1cc(OCC2CO2)cc(OCC2CO2)c1` (stereo not drawn), the Potency in assay [1] was 19.2 µM (active); in assay [2], 7.63 µM (active); in [6], 48.2 µM (active); in assay [8], 30.4 µM (active). Also, the Potency result in [3], in [4], in assay [5], in [7], in assay [9] and in assay [10] was “inactive” each time.
Turning to `NC(=O)c1ccccc1N`, the Potency entry in assay [1], in [2], in assay [3], in [11], in assay [12] and in assay [4] was “inactive” in each case. For the same molecule, the Potency result (in assay [13]; in [14]; in [5]; with Aromatase (Homo sapiens); in [6]; in assay [15]) was “inactive” each time. In addition, the Potency entry in assay [16], in assay [17], in assay [18], in assay [7], in [8] and in [9] was “inactive” in each case. In addition, the Potency entry in [10] and in assay [19] was “inactive” each time.
Consider `COC(=O)CC(C)CCC=C(C)C` (stereo not drawn), for which the Potency result in [1], in assay [2], in [3], in assay [11], in [12] and in assay [4] was “inactive” throughout. For the same molecule, the Potency entry (in assay [13]; in assay [14]; in [5]; in the assay with Aromatase (Homo sapiens); in assay [6]; in assay [15]) was “inactive” throughout. For the same molecule, the Potency result in [16], in assay [17], in assay [18], in assay [7] and in assay [9] was “inactive” each time.
Turning to `CCCCCCCC/C=C/CCCOC(C)=O`, the Potency entry in assay [1], in assay [2], in [3], in assay [11], in assay [12] and in assay [4] was “inactive” each time. The Potency result (in [13]; in assay [14]; in assay [5]; with Aromatase (Homo sapiens); in assay [6]; in assay [15]) was “inactive” throughout. Besides, the Potency entry in [16], in assay [17], in assay [18], in [7] and in assay [9] was “inactive” in each case.
Consider `CCCCCCOc1ccc(O)cc1`, for which the Potency in assay [1] was 12.2 µM (active); in [2] it was 6.86 µM (active); in assay [13], 8.63 µM (active); in assay [8], 27.3 µM (active). Further, the Potency result in [3], in assay [4], in assay [5], in assay [16], in assay [9] and in assay [10] was “inactive” each time. The Potency entry in assay [19] is “inactive”.
As to `NCCCCCCNCCCCCCN`, the Potency result in assay [1], in assay [2], in assay [3], in assay [11], in [12] and in assay [4] was “inactive” each time. Also, the Potency entry (in assay [13]; in assay [14]; in assay [5]; in the assay with Aromatase (Homo sapiens); in [6]; in assay [15]) was “inactive” in each case. The Potency entry in assay [16], in [17], in assay [18], in assay [7], in [9] and in [10] was “inactive” in each case. In addition, the Potency result in [19] is “inactive”.
Regarding `Cc1cn[nH]c1`, the Potency entry in assay [1], in assay [2], in assay [3], in assay [11], in assay [12] and in assay [4] was “inactive” throughout. Further, the Potency entry (in assay [13]; in assay [14]; in [5]; with Aromatase (Homo sapiens); in assay [6]; in assay [15]) was “inactive” in each case. Besides, the Potency entry in assay [16], in [17], in [18], in assay [7], in [8] and in assay [9] was “inactive” each time. In addition, the Potency result in assay [10] and in assay [19] was “inactive” each time.
With `CCN=C1C=CC(=C(c2ccc(N(CC)CC)cc2)c2ccc(N(CC)CC)cc2)c2ccccc21`, the Potency in [1] was 0.542 µM (active); in assay [2], 0.121 µM (active); in assay [11], 38.7 µM [cytotoxic] (active); in assay [12], 19.4 µM (active); in [14] it was 136 nM (active); in assay [5], 30.5 µM (active). Also, the Potency with Aromatase (Homo sapiens) was 0.216 µM (active); in assay [6] it was 9.63 µM (active); in [16], 24.2 µM (active); in [7], 0.154 µM (active); in assay [9], 5.42 µM (active); in assay [10], 21.7 µM (active). Moreover, the Potency result in assay [3] and in assay [15] was “inactive” each time.
In the case of `O=Nc1ccc(NO)cc1`, the Potency result in assay [1], in assay [2], in [3], in assay [11], in assay [12] and in assay [4] was “inactive” each time. Also, the Potency entry (in assay [13]; in [14]; in assay [5]; with Aromatase (Homo sapiens); in assay [6]; in [16]) was “inactive” each time. The Potency result in [17], in assay [18], in assay [7], in assay [9], in assay [10] and in [19] was “inactive” each time. Besides, the Potency in assay [15] is 31.9 µM (active); in assay [8], 6.36 µM (active).
In the case of `CCNc1nc(NC(C)CC)nc(OC)n1` (stereo not drawn), the Potency entry (in assay [1]; in [2]; in assay [3]; in assay [12]; in [5]; with Aromatase (Homo sapiens)) was “inactive” in each case. Also, the Potency entry in assay [6], in [16], in assay [17], in assay [18], in assay [7] and in assay [9] was “inactive” throughout.
For `CN(C)c1ccc(N=Nc2ccccc2C(=O)O)cc1`, the Potency in assay [1] was 15.4 µM (active); in assay [2], 9.69 µM (active); with Aromatase (Homo sapiens), 54.5 µM (active); in assay [6], 24.3 µM (active); in assay [15] it was 54.5 µM (active); in assay [9], 61.1 µM (active). In addition, the Potency result in assay [3], in [4], in assay [14] and in assay [18] was “inactive” throughout.
Take `CC(COC(=O)c1ccccc1)OC(=O)c1ccccc1` (stereo not drawn): the Potency result in [1], in [2], in assay [3], in assay [11], in [12] and in assay [4] was “inactive” throughout. Besides, the Potency result (in [14]; in assay [5]; with Aromatase (Homo sapiens); in assay [6]; in [15]; in assay [16]) was “inactive” in each case. Besides, the Potency entry in assay [17], in assay [7], in assay [9], in [10] and in assay [19] was “inactive” throughout.
As to `C/C=C/C(=O)Oc1c(CCCCCC(C)C)cc([N+](=O)[O-])cc1[N+](=O)[O-]`, the Potency in assay [1] was 12.2 µM (active); in assay [2], 3.86 µM (active); in assay [11], 4.9 µM [inconclusive] (active); with Aromatase (Homo sapiens), 15.4 µM (active); in assay [6], 21.7 µM (active); in [7], 6.16 µM (active). For the same molecule, the Potency in assay [9] was 8.63 µM (active); in [10] it was 24.5 µM (active). Also, the Potency entry in assay [3] is “inactive”.
For the molecule `C[Si](C)(C)Cl`, the Potency result in assay [1], in assay [2], in assay [3], in [11], in assay [12] and in assay [4] was “inactive” throughout. Moreover, the Potency entry (in assay [13]; in [14]; in assay [5]; with Aromatase (Homo sapiens); in assay [6]; in assay [15]) was “inactive” each time. In addition, the Potency result in [16], in assay [7], in assay [9], in assay [10] and in [19] was “inactive” each time.
